A short description of experiment [1]: small molecules captured by biotinylated probe aFSTL3 – biochemical, small-molecule microarray, fluorescence 635/667, stem cell growth factor project, primary screen (AID 1064).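 Note: measures binding of the biotinylated anti-FSTL3 antibody to printed compounds.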 Conditions: higher = more signal.
Experiment [2] in a line: binders from COS7 lysate, DM2A8 probe, primary screen, torsin A project, cell lysate, small-molecule microarray, fluorescence 635/667 (AID 1065). The note with it: higher = more signal, COS7 lysate expressing mutant human TOR1A.
Experiment [3] in a line: small molecules captured by biotinylated probe aFGF2 – biochemical, small-molecule microarray, fluorescence 635/667, stem cell growth factor project, primary screen (AID 1067).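 Note: measures binding of biotinylated aFGF2 protein to printed compounds on slides; z-score merges feature fluorescence and signal-to-noise across triplicate slides.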 Conditions: higher = more signal.
Experiment [4] in a line: small molecules captured by biotinylated probe aFGF10 – biochemical, small-molecule microarray, fluorescence 635/667, stem cell growth factor project, primary screen (AID 1071).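 Note: score merges 667 nm spot intensity and signal to noise from triplicate slides.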 Conditions: higher = more signal.
For experiment [5], the target named is Neurogenic locus notch homolog protein 2 (Homo sapiens) (UniProt Q04721). Kind of experiment: small molecules binding Notch2 protein – biochemical, small-molecule microarray, 635 nm fluorescence, stem cell growth factors, primary screen (AID 1073). The note with it: higher = more signal.
In experiment [6] the target is Pro-neuregulin-1, membrane-bound isoform (Homo sapiens) (UniProt Q02297). As to the kind of experiment: small molecules binding neuregulin-1 protein – biochemical, small-molecule microarray, fluorescence 635/667, psychiatric disease protein project, primary screen (AID 1075).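 Note: score combines 667 nm spot fluorescence with signal to noise.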 Conditions: NRG1 binding, 635 nm fluorescence, higher = more signal.
Chain of Pro-neuregulin-1, membrane-bound isoform (Homo sapiens) (Q02297 whole entry, looked up, the tested form may be a part, canonical isoform): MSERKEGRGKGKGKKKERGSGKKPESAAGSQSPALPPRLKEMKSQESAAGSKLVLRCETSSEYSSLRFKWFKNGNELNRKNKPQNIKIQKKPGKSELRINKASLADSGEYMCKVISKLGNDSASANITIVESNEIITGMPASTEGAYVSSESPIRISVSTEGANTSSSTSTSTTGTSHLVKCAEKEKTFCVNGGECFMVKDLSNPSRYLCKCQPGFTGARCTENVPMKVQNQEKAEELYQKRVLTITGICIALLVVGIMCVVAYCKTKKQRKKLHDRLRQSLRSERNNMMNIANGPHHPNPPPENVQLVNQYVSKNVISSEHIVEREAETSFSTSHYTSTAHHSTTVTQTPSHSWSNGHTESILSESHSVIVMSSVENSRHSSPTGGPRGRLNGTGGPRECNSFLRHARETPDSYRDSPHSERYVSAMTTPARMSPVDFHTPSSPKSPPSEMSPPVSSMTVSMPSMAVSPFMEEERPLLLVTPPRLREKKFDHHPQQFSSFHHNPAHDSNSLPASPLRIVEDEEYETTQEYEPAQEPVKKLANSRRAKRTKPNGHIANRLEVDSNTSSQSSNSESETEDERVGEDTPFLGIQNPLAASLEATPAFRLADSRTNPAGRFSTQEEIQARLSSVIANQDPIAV
Experiment [7] relates to Neuregulin-1 EGF-like domain. Kind of experiment: small molecules binding NRG1 EGF domain – biochemical, small-molecule microarray, 635 nm fluorescence, primary screen (AID 1081).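 Note: binding of the protein to compounds printed on small-molecule microarray slides.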 The note with it: higher = more signal.
The nature of experiment [8]: FRG1 expression reporter modulators in myotubes – cell-based, C2C12 myotubes, firefly/Renilla luciferase, luminescence, FRG1 inhibition for FSHD, primary screen (AID 1084). The note with it: FRG1 promoter luciferase, higher = more signal, called active from +8 up or from −8 down.
The nature of experiment [9]: small molecules captured by biotinylated probe aFST – biochemical, small-molecule microarray, fluorescence 635/667, stem cell growth factor project, primary screen (AID 1086).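 Note: score merges 667 nm fluorescence with signal-to-noise of each printed compound spot.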 The note with it: higher = more signal.
Experiment [10] is described as follows: binders of probe aHhip on microarray, primary screen, stem cell growth factor project, biochemical, small-molecule microarray, fluorescence 635/667 (AID 1087).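 Note: score merges spot fluorescence at 667nm with spot signal to noise ratio.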 Conditions: higher = more signal.
For experiment [11], the system named is PRMT1 (protein arginine N-methyltransferase 1). Kind of experiment: small molecules binding arginine methyltransferase PRMT1 – biochemical, small-molecule microarray, 635 nm fluorescence, primary screen (AID 1088).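 Note: binding of Prmt1 protein to compounds spotted on small-molecule microarray slides.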 The note with it: higher = more signal.
The nature of experiment [12]: growth effects on S. cerevisiae YJM789 – YJM789 clinical isolate, OD600, 24 h, basal, primary screen (AID 1089).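 Note: growth of clinical yeast isolate S. cerevisiae YJM 789 seeded 1000 cells per well; test concentration not given here.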 Conditions: higher = more signal, called active from +8 up or from −8 down.
Experiment [13] can be described thus: S. pombe growth modifiers, basal conditions – strain 972, OD600, 24 h, no modulator, primary screen (AID 1090).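 Note: basal condition with compound alone and no growth modifier present; test concentration not given here.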 The note with it: S. pombe 972 growth, higher = more signal, called active from +8 up or from −8 down.
A short description of experiment [14]: budding yeast growth modifiers under rapamycin – strain BY4716, OD600, 96 h, primary screen (AID 1091). Note: test concentration not given here. The note with it: S. cerevisiae BY4716 + rapamycin, higher = more signal, called active from +8 up or from −8 down.
Experiment [15] deals with Torsin-1A-interacting protein 2 (Homo sapiens) (UniProt Q8NFQ8). Kind of experiment: small molecules binding lysate-expressed LULL1 – cell lysate, human LULL1 lysate, 635/667 nm fluorescence, primary screen (AID 1092).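 Note: probe is lysate of COS7 cells overexpressing human LULL1; score merges per-feature 667 nm fluorescence with signal-to-noise.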 Conditions: small-molecule microarray, hLULL1 lysate binding, 635 nm fluorescence; higher = more signal.
Chain of Torsin-1A-interacting protein 2 (Homo sapiens) (Q8NFQ8 whole entry, looked up): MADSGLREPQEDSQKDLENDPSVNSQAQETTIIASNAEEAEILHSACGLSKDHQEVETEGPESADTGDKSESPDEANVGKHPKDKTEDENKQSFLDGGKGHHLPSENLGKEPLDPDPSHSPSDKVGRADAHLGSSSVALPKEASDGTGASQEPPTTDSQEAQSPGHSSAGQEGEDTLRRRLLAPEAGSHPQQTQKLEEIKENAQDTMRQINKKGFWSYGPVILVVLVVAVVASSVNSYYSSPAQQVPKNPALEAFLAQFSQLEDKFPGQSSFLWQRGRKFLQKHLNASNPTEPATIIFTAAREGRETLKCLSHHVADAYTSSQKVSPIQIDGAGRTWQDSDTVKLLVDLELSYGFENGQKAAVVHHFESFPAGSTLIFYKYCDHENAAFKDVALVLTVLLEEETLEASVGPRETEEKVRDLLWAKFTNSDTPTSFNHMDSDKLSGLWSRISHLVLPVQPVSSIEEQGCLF
The nature of experiment [16]: optical density change of DRC41 E. coli – strain DRC41, OD650, 24 h, E. coli filamentation project, primary screen (AID 1093).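 Note: MC1000 strain lacking acrAB efflux and sulA so SOS filamentation is blocked; test concentration not given here.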 Conditions: E. coli DRC41 growth, higher = more signal, called active from +8 up or from −8 down.
Experiment [17] is described as follows: probe aLefty2 binding to arrayed compounds – biochemical, biotinylated probe, 635/667 nm fluorescence, primary screen (AID 1094).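 Note: score merges spot fluorescence near 667 nm with spot signal-to-noise ratio.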 The note with it: small-molecule microarray, higher = more signal.
Experiment [18] relates to Noggin (protein binding on small-molecule microarray). As to the kind of experiment: small molecules binding Noggin protein – biochemical, 635/667 nm fluorescence, primary screen (AID 1095).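 Note: score merges 667 nm feature fluorescence with signal to noise over triplicate slides.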 Conditions: 635 nm fluorescence, higher = more signal.
Experiment [19] deals with Neurogenic locus notch homolog protein 3 (Homo sapiens) (UniProt Q9UM47). As to the kind of experiment: small molecules binding NOTCH3 protein – biochemical, 635/667 nm fluorescence, primary screen (AID 1096). The note with it: small-molecule microarray, 635 nm fluorescence, higher = more signal.
Chain of Neurogenic locus notch homolog protein 3 (Homo sapiens) (Q9UM47 whole entry, looked up): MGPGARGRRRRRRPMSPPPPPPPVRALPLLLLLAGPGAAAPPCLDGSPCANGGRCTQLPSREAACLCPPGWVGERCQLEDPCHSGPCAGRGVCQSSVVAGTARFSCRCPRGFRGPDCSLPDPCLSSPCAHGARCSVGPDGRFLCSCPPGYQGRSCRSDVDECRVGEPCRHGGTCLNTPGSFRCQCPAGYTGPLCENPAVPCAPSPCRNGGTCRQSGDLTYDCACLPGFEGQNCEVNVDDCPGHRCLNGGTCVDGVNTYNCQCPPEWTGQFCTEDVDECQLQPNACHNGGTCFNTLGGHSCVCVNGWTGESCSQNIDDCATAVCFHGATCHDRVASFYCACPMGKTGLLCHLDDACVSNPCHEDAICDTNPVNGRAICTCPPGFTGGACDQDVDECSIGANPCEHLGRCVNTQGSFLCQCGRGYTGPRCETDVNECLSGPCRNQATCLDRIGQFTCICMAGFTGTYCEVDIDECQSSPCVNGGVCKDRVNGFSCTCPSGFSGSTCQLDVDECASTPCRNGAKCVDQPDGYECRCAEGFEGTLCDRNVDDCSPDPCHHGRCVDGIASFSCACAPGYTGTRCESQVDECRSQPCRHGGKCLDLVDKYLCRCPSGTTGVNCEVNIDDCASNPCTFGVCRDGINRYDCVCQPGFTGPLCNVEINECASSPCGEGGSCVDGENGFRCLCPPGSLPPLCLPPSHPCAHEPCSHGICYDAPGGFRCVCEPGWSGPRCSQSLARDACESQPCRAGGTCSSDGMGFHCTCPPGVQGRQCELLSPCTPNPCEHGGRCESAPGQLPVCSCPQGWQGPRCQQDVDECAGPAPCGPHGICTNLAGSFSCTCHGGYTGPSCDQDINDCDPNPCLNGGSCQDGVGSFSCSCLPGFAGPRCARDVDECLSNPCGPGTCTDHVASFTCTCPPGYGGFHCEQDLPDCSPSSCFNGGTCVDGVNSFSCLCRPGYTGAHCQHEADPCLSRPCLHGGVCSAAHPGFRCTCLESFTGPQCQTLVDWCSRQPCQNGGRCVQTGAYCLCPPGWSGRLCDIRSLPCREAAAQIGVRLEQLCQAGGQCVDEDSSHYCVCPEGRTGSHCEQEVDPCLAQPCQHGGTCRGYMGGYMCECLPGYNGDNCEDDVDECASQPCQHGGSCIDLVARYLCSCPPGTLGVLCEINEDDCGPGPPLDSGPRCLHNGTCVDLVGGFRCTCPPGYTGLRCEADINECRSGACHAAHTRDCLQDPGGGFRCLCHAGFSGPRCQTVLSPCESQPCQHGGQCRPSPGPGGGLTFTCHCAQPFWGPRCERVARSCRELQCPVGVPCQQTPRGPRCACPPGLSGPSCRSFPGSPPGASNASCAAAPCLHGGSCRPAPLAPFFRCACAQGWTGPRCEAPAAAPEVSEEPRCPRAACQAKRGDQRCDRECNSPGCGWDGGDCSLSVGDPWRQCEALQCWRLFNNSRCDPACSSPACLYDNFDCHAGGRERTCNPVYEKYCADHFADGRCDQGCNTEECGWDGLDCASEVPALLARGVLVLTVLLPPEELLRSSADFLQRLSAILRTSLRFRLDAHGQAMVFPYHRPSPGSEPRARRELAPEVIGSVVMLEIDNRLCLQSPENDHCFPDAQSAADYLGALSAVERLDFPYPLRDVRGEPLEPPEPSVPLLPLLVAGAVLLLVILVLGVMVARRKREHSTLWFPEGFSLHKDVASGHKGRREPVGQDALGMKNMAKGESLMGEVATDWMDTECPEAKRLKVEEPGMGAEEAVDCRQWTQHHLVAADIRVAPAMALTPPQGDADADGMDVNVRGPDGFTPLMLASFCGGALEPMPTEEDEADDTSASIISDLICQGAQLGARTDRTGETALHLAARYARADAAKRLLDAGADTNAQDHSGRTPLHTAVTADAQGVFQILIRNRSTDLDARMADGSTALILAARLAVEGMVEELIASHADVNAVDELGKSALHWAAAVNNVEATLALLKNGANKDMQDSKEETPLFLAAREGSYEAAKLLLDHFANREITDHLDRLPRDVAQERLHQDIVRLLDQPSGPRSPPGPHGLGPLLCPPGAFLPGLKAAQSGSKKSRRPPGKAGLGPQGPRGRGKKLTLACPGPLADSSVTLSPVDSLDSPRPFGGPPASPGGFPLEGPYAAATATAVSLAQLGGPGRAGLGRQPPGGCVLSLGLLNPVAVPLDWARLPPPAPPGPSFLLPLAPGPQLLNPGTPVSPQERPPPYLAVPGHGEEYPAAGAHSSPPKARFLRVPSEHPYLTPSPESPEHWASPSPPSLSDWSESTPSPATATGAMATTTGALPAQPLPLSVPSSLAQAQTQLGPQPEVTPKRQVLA
A short description of experiment [20]: probe aEGFR binding to arrayed compounds – biochemical, biotinylated probe, 635/667 nm fluorescence, primary screen (AID 1097).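 Note: probe is a biotinylated anti-EGFR antibody binding compounds printed on slides; score combines fluorescence near 667 nm and signal to noise of each spot.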 The note with it: small-molecule microarray, higher = more signal.

The text below walks through data of PubChem BioAssay.

Active and inactive are the calls of the source.

As for `COCCOC(=O)N1C(=O)[C@@]2(c3cc(C#CC4(O)CCCCCC4)ccc31)[C@H](c1ccc(OCCO)cc1)N1[C@H](c3ccccc3)[C@H](c3ccccc3)OC(=O)[C@H]1[C@@H]2C(=O)N1CCCCCCC1`, the composite z-score in [1] came out at 1.81; in experiment [2] it was 0.437; in [3] it was 0.466; in experiment [4], 0.276; in experiment [5] it was 1.25; in [6], 1.77. Also, the composite z-score in experiment [7] amounted to 1.29; in experiment [9], 2.41; in experiment [10], 2.99; in experiment [11], 1.55; in experiment [15], 3.09; in [17] it was 1.15. In addition, the composite z-score in experiment [18] is 1.82; in experiment [19], 1.11; in experiment [20] it was 0.753. In addition, the z-score is 0.222 (inactive) in [8]; 1.42 (inactive) in experiment [12]; 0.598 (inactive) in [13]; 3.68 (inactive) in experiment [14]; 0.436 (inactive) in [16].
With `COc1ccc([Si](C)(C)[C@H]2[C@H](CCn3cc([C@H](O)c4ccccc4)nn3)O[C@@]3(C(=O)N(c4ccccc4)c4ccccc43)[C@@H]2C)cc1`, the composite z-score in experiment [1] is -0.0662; in experiment [2], -0.125; in experiment [3], -0.137; in [4], 0.0529; in experiment [5], -0.0554; in experiment [6], 0.44. Also, the composite z-score in [7] was 0.248; in experiment [9], -0.0512; in experiment [10], -0.236; in experiment [11], 1.56; in [15] it was 0.147; in experiment [17] it was -0.166. Moreover, the composite z-score in [18] was 1.1; in experiment [19], 0.802; in experiment [20], -0.187. In addition, the z-score in experiment [8] was -0.805 (inactive); in [12], 1.02 (inactive); in experiment [13], 1.11 (inactive); in experiment [14] it was 1.88 (inactive); in [16], 1.58 (inactive).
With `CC(=O)c1ccc(C(O)C2C=CC3C(=O)NC(=O)C3N2Nc2ccc(Cl)cc2Cl)cc1` (stereo not given), the composite z-score in experiment [1] was 0.863; in [2], 0.37; in experiment [3] it was 0.045; in experiment [4], 0.606; in [5], 1.01; in experiment [6], 1.72. Further, the composite z-score was 0.669 in experiment [7]; 0.462 in experiment [9]; -0.106 in [10]; -0.002 in experiment [11]; 3 in experiment [15]; 0.0277 in experiment [17]. In addition, the composite z-score in experiment [18] is -0.742; in experiment [19], 0.424; in [20] it was -0.0828. Moreover, the z-score in experiment [8] was 1.12 (inactive); in [12], 0.727 (inactive); in [13] it was 0.973 (inactive); in [14] it was 1.14 (inactive); in experiment [16], -1.08 (inactive).
Consider `CC=CC(O)C1C=CC2C(=O)N(C)C(=O)C2N1NC(=O)OC(C)(C)C` (stereo not given), for which the composite z-score in experiment [1] was -0.0303; in experiment [2], 0.371; in [3] it was -0.072; in experiment [4], 0.488; in [5] it was 1.16; in experiment [6], 0.746. Moreover, the composite z-score in experiment [7] was 1.09; in [9], 0.449; in [10], 0.108; in experiment [11] it was 0.534; in experiment [15], 0.522; in [17] it was -0.286. For the same compound, the composite z-score in experiment [18] is 0.251; in experiment [19], 0.775; in experiment [20], -0.0244. Besides, the z-score in experiment [8] is 0.282 (inactive); in experiment [12] it was -0.219 (inactive); in experiment [13], 0.64 (inactive); in [14], 0.0896 (inactive); in experiment [16], -1.13 (inactive).
With `O=C1c2ccccc2[C@](Cc2ccccc2I)(C(=O)O)[C@H](c2ccc(CO)cc2)N1Cc1ccccc1`, the composite z-score in experiment [1] was 0.877; in experiment [2], 0.996; in [3] it was -0.101; in experiment [4], 0.0611; in [5], 0.19; in experiment [6], 1.51. For the same compound, the composite z-score was 1.23 in experiment [7]; -0.0119 in experiment [9]; -0.226 in experiment [10]; 1.55 in experiment [11]; 2.5 in [15]; 0.0299 in experiment [17]. Further, the composite z-score in [18] is -0.57; in [19] it was -0.0277; in experiment [20] it was -0.027. Further, the z-score was -1.1 (inactive) in experiment [8]; -2.23 (inactive) in [12]; -0.912 (inactive) in experiment [13]; -1.22 (inactive) in experiment [14]; 0.66 (inactive) in experiment [16].
